# Results as given in PubChem BioAssay (EPA / NIEHS).
# Values joined by “and” are separate entries in the source; they are usually repeats but may differ in a detail not shown here. Equal entries are not always repeated. Records with an inconclusive call do not appear. Some compounds were tested as several samples or in several runs, with calls that do not always agree. Active and inactive are the calls of the source. How the source made its calls: active means hit-call score of the fitted dose curve at least 0.9, where 1 is the maximum; inconclusive means response in the unintended direction; inactive means score below 0.9.
# Target: Cellular tumor antigen p53 (Homo sapiens) (UniProt P04637)
# Sequence (P04637 whole entry, looked up): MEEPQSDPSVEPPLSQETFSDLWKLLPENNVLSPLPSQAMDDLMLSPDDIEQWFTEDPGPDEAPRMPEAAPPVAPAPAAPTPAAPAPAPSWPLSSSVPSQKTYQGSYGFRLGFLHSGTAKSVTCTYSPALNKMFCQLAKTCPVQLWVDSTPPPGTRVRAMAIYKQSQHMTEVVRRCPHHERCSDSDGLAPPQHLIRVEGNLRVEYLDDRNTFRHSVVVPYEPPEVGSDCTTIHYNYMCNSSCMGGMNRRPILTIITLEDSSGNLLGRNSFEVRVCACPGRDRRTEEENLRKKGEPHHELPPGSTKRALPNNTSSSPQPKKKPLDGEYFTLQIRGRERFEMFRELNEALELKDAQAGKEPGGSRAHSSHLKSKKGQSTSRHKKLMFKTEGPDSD
# Experiment: TOX21_p53_BLA_p2_ratio: Tox21 HCT-116 p53 Agonism Beta-lactamase Assay, Ratio, Phase 2 (AID 2283592)
# Description: TOX21_p53_BLA_p2 is a cell-based, single-readout assay that uses HCT116, a human intestinal cell line, […] in a 1536-well plate.TOX21_p53_BLA_p2_ratio is an assay readout measuring reporter gene via receptor activity and designed using inducible reporter (beta lactamase induction) detected with GAL4 b-lactamase reporter gene. The signal is derived from the ratio of cleaved (ch2) to uncleaved (ch1) reporter gene substrate used as the measure of target activity.Data from the assay component TOX21_p53_BLA_p2_ratio was analyzed into 1 assay endpoint. This assay endpoint, TOX21_p53_BLA_p2_ratio, was analyzed in the positive analysis fitting direction relative to DMSO as the negative control and baseline of activity. Using a type of inducible reporter, gain-of-signal activity can be used to understand changes in the reporter gene as they relate to the gene TP53. Furthermore, this assay endpoint can be referred to as a primary readout, because this assay has produced multiple assay endpoints and this ratio serves a reporter gene function to understand target activity. To generalize the intended target to other relatable targets, this assay endpoint is annotated to the DNA binding intended target family, where the subfamily is tumor suppressor.
# Thawing Method: Place 14 mL of pre-warmed thaw medium into a 15 mL of conical tub. Remove the vial of cells to be thawed from liquid nitrogen and thaw rapidly by placing at 37C in a water bath with gentle agitation for 1-2 minutes. Decontaminate the vial by wiping with 70% ethanol before opening in a biological safety cabinet. Transfer the vial contents drop-wise into 14 mL of thaw medium in a sterile 15-mL conical tub. Centrifuge cells at 900 rpm for 4 minutes and resuspend in thaw medium. Transfer contents to the T75 tissue culture flask containing Thaw Medium and place flask in a humidified 37C/5% CO2 incubator. Switch to growth medium at first passage.Propagation Method: Aspirate medium, rinse once in DPBS, add 0.25% Trypsin/EDTA and swirl to coat the cell evenly. Add an equal volume of Growth Medium to inactivate Trypsin after 2-3 minutes incubation at 37C. Centrifuge cells at 900 rpm for 4 minutes and resuspend in growth medium. Cell should be passage or fed at least twice a week.Assay Protocol: Harvest cells from culture in growth medium and resuspend in assay medium. 2.2 Dispense 4000 cells/5 uL/well into 1536-well black/clear bottom plates using a Multidrop dispenser. After the cells were incubated at 37C for 5 hours, 23 nL of compounds dissolved in DMSO were transferred to the assay plate by a PinTool resulting in a 217-fold dilution. Incubate the plates for 16 hours at 37C, 5% CO2. Add 1 uL of 6X LiveBLAzer FRET B/G (CCF4-AM) Substrate Mixture to each well using a BioRAPTR dispenser and incubate the plates at room temperature for 2 hours. Measure fluorescence intensity at 460 and 530 nm emission and 405 nm excitation by an Envision detector. Data is expressed as the ratio of 460nm/530nm emissions. Add 4 uL of Cell-titer Glo to each well using BioRAPTR and incubate the plates at room temperature for 2 hours. Measure fluorescence intensity by a VewLux plate reader.
SMILES,outcome,AC50
CCC(C)(C)C1CCCCC1OC(C)=O (stereo not given),inactive,–
O=C1CCCCCCCCCCCCCCCO1,inactive,–
COC(=O)c1sccc1S(N)(=O)=O,inactive,–
CCC(C)C=O (stereo not given),inactive,–
CCCCCCCCCCCCCCCCCC#N,inactive,–
C=CCCCCCCCCC(=O)OCCCC,inactive,–
CCOC(=O)CC,inactive,–
c1ccc(CCCc2ccncc2)cc1,inactive,–
CNC(=S)NN,inactive,–
O=C(O)c1ccccc1Nc1cccc(C(F)(F)F)c1,inactive,19.9 µM (active)
CCCC(=O)OCc1ccccc1,inactive,–
CC1=NC(C)OC1C (stereo not given),inactive,–
C#CC1(O)CC[C@H]2[C@@H]3CCC4=CCCC[C@@H]4[C@H]3CC[C@@]21C (stereo not given in full),inactive,87.7 µM (active)
NNC(=O)c1cccc(C(=O)NN)c1,inactive,–
NC(=O)c1ccccc1O,inactive,–
COC(=O)c1c(C)cc(O)c(C)c1O,inactive,–
C1CN(SSN2CCOCC2)CCO1,inactive,–
O=C1CCCCCN1SSN1CCCCCC1=O,–,86.6 µM (active)
O=c1[nH]c(=O)c2[nH]c(=O)[nH]c2[nH]1,inactive,–

SMILES,outcome,AC50
CC(C)(Oc1ccc(C2CC2(Cl)Cl)cc1)C(=O)O (stereo not given),inactive,–
CC(C)(c1cc(Br)c(OCCO)c(Br)c1)c1cc(Br)c(OCCO)c(Br)c1,–,10.8 µM (active)
O=C(Nc1cccc(C(F)(F)F)c1)c1cc(Br)cc(Br)c1O,–,181 nM (active) and 1.14 µM (active)
CCCCCCOc1cc(C)c(O)c(C)c1C,inactive,–
C(=CC=Nc1ccccc1)C=CNc1ccccc1,inactive,–
OC1OCCOC1O (stereo not given),inactive,–
CCCCC(CC)CCC(CC(C)C)OS(=O)(=O)O (stereo not given),inactive,–
CCCCCCCCCCCCCCCC[N+](C)(C)CC,inactive,63.3 µM (active)
C[C@]12C=CC(=O)C=C1CC[C@@H]1[C@@H]2[C@@H](O)C[C@@]2(C)[C@H]1CC[C@]2(O)C(=O)CO,inactive,–
O=[N+]([O-])C1(Br)COCOC1,inactive,–
CCOC(=O)c1ccccc1C(=C1C=C(Br)C(=O)C(Br)=C1)c1cc(Br)c(O)c(Br)c1,–,10.2 µM (active)
Nc1ccc(Cl)cc1Cl,inactive,–
CCC(Cc1ccccc1)(C(=O)c1ccc(N2CCOCC2)cc1)N(C)C (stereo not given),inactive,–
CNC(=S)N(C)C,inactive,–
O=C1OC(=O)c2cc(Oc3ccc4c(c3)C(=O)OC4=O)ccc21,inactive,–
CC(=O)Nc1ccc2c(c1)Cc1cc(NC(C)=O)ccc1-2,inactive,–
NC(=O)OCC(COC(N)=O)c1ccccc1,inactive,–
OC1CCCCCCCCCCC1,inactive,–
